HTT ATP protect = Huntington cell model cytoprotection by ATP luminescence; PC12 HTT-Q103 induced, cytoprotection, ATP luminescence, 40 h; Potency, µM (doses to about 56.4 µM), most hits filed as activators; 230,000 compounds, 0.14% hits; further: nearly all actives have a fitted effect of over 45% in size
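Cells were plated at 1500 per well in phenol red-free DMEM with 5% equine and 5% calf serum. Tebufenozide (100 nM final) and compounds were added, then ATPlite reagent, and luminescence was read.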
HTT aggregate = inhibitors of mutant huntingtin aggregate formation in PC12 cells; 220,000 compounds, 1.1% hits; PC12 HttQ103-GFP aggregates, Acumen cytometry, 40 h; AID 1688; Potency, µM (titrated, usually from 46.1 µM), most hits filed as inhibitors; further: nearly all actives have a fitted effect of over 60% in size
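PC12 cells with ecdysone-inducible HTT exon1 Q103-GFP, induced by 100 nM tebufenozide, given compounds in a concentration series. GFP aggregates (1–25 um, 6 SD above background) counted in lysates by laser-scanning cytometry, 488 nm excitation.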
RGS12 GoLoco inh = blocks human Gai1 binding to RGS12 GoLoco peptide, red readout; Potency, µM (top dose mostly 61.6 µM), most hits filed as inhibitors; 230,000 compounds, 0.44% hits; P63096; Gai1:RGS12 GoLoco peptide FP, rhodamine, 10 min; AID 880; active means well fitted inhibition curve with a large enough effect, not every such curve was filed as active; inactive means no such curve, though single readings can be large or run the other way; further: nearly all actives have a fitted effect of over 30% in size
Target sequence (P63096 whole entry, looked up): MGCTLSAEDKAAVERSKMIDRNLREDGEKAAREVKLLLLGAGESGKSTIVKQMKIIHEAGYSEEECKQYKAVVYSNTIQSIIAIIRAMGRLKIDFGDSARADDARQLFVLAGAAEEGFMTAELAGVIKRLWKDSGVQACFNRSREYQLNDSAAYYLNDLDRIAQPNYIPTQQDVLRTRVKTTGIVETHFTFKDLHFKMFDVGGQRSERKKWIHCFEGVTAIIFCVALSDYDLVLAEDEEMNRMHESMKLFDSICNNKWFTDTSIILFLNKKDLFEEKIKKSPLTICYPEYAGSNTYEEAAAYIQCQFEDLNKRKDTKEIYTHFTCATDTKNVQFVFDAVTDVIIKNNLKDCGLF
PNC inhibitor = inhibitors of perinucleolar compartment assembly. PC3M PTB-GFP, PNC prevalence imaging, 16 h; active compounds read low. activity change (PNC), negative = inhibition, % at 10 µM. 140,000 compounds, 3.1% hits;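 active means readout at or below -70, meaning at least 70% loss of cells showing the perinucleolar compartment, a nuclear body marking cancer cells; inconclusive means readout between -30 and a set limit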
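PC3M cells stably expressing PTB-GFP, 750–1000 cells/well, treated 16 h at 37 °C with compound (23 nl of library stock), in duplicate. After paraformaldehyde fixation and Hoechst stain, imaged at 20x; PNC prevalence scored by image analysis.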
ALDH1A1 inh = inhibitors of human aldehyde dehydrogenase 1A1 | P00352 | Purified ALDH1A1, NADH fluorescence, propionaldehyde substrate | 220,000 compounds, 7.3% hits | Potency, µM (doses to about 75.3 µM), usual class: inhibitors; active means well fitted inhibition curve with a large enough effect, not every such curve was filed as active; inconclusive means small, poorly fitted or top-dose-only effect, or another doubt; inactive means no such curve, though single readings can be large or run the other way
HPGD inh = HPGD (human) dehydrogenase inhibition | P15428 | purified HPGD, NADH fluorescence kinetic, PGE2 substrate | Potency, µM, most hits filed as inhibitors | 150,000 compounds, 4.3% hits | AID 894; active means well fitted inhibition curve with a large enough effect, not every such curve was filed as active; inconclusive means small, poorly fitted or top-dose-only effect, or another doubt; inactive means no such curve, though single readings can be large or run the other way
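20 nM HPGD preincubated 15 min at room temperature with compound in 50 mM Tris-HCl pH 8, 0.01% Tween 20. Started with 1 mM NAD+ and 30 uM prostaglandin E2; NADH fluorescence (360/450 nm) read 5 times over 30-s intervals, last minus first.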
A number is an active result; - = inactive; ? = inconclusive; . = no result shown; [ ] = dose if it differs, or a comment. A selection: hits, their analogues and other compounds. The true share with any hit is near 11%. Unless noted, the call rests on the fitted dose curve; in most records, active means well fitted curve in the direction sought with a large enough effect; inconclusive means small, poorly fitted or top-dose-only effect, or another doubt; inactive means no such curve, though single readings can be large; an effect the other way counts as inactive or inconclusive.

SMILES | HTT ATP protect | HTT aggregate | RGS12 GoLoco inh | PNC inhibitor | ALDH1A1 inh | HPGD inh
O=C(CCNC(=O)c1ccccc1Cl)Nc1cccc(C(F)(F)F)c1 | -[10 µM] | - | - | - | - | -
CC(=O)N(C1=C(N2CCOCC2)C(=O)c2ccccc2C1=O)c1ccc(C(=O)O)cc1 | -[10 µM] | -[9.22 µM] | - | . | . | .
COc1cccc(C2CC(c3c(F)cccc3Cl)n3nc(N)nc3N2)c1 (stereo not drawn) | -[1.9 µM] | - | - | -110 | - | -
O=C(NN1C(=O)C2C3C=CC(C3)[C@H]2C1=O)c1cccnc1 (stereo partly drawn) | -[1.9 µM] | - | - | -98 | - | -
CNc1ncnc2ccc(-c3cccc(OC)c3)cc12 | - | . | - | . | ? | .
COC(=O)C1C(C)OC(=O)NC1c1ccccc1 (stereo not drawn) | -[10 µM] | . | . | . | -[13.5 µM] | .
c1nnc2c3c4c(sc3ncn12)CCCC4 | -[0.074 µM] | - | - | - | - | -
COc1ccccc1/C=N/NC(=O)CSc1cc(C)nc2ccccc12 | -[10 µM] | -[9.22 µM] | - | . | ? | .
Cc1ccc(C2=NN(C(=O)CCl)C(c3cccs3)C2)o1 (stereo not drawn) | -[10 µM] | ? | . | - | 1.26µM | .
Cc1ccc(N(CC(=O)N/N=C/c2cc(C)n(-c3ccccc3C)c2C)S(C)(=O)=O)cc1 | -[10 µM] | - | - | ? | 25µM | -
Cc1ccccc1-n1c(=O)cc(N2CCC3(CC2)OCCO3)[nH]c1=O | -[10 µM] | - | - | -118.9 | - | -
CN(C)Cc1cc(C(C)(C)C)cc(CNC2CCCCC2)c1O | -[10 µM] | . | -[14.2 µM] | . | -[13.5 µM] | -
CCc1cc2c(=O)n(Cc3ccco3)c(SCC(=O)N3CCCc4ccccc43)nc2s1 | - | -[9.22 µM] | - | - | 4.47µM | -
C=CCn1c(=O)/c(=C/c2cc(OC)c(OC)c(OC)c2)s/c1=C(/C#N)c1nc2ccccc2n1C | - | - | - | - | 1.4µM | -
O=c1c(=Nc2ccccc2O)c(=O)c2ccccc12 | - | -[9.22 µM] | - | . | 22.4µM | .
C=CCNC(=O)c1ccccc1Cl | - | - | - | - | - | 16µM
O=C1CCN(S(=O)(=O)c2ccccc2)C2CCCCC12 (stereo not drawn) | -[10 µM] | - | - | -86 | ? | -
Cc1cc(F)ccc1NC(=O)c1ccc(NS(=O)(=O)c2cc(C(C)(C)C)ccc2C)cc1 | -[10 µM] | - | - | - | 2.51µM | -
CCS(=O)(=O)N1CCN(C(=O)c2ccco2)CC1 | - | - | - | ? | - | -
Cc1ccc(NC(=O)C2CCCN2C(=O)NC2CCCCC2)cc1 (stereo not drawn) | -[10 µM] | -[9.22 µM] | - | . | - | .
COC(=O)C1=NN(N=O)C2(CC(=O)N(c3cc(C)cc(C)c3)C2=O)C1 (stereo not drawn) | - | - | - | ? | 8.91µM | 31.6µM
O=C(CNC(=O)c1ccc(Cl)cc1)OCC(=O)N1CCCC1 | - | - | - | . | - | .
O=C1NC2=C(C(=O)c3ccccc32)C(c2ccccc2)N1 (stereo not drawn) | - | - | - | - | 16µM | -
S=c1[nH]nc(-c2ccccn2)n1/N=C/c1ccc(Cl)c(Cl)c1 | -[10 µM] | -[9.22 µM] | - | . | - | .
CCn1c(CNc2nc(-c3ccccc3)cs2)nnc1SCC(=O)NCc1ccco1 | -[10 µM] | - | - | - | 28.2µM | ?
O=C(NCCN1C(=O)S/C(=C\c2cccs2)C1=O)[C@H](Cc1ccccc1)N1C(=O)c2ccccc2C1=O | . | - | - | - | - | -
O=C(/C=C/c1cccc(Cl)c1)c1nc2ccccc2[nH]1 | - | - | - | - | 2.2µM | ?
Cc1ccc(-c2csc3nnc(SCC(=O)Nc4nsc(-c5ccccc5)n4)n23)cc1 | - | ? | - | - | 8.91µM | -
CC1(c2ccc3noc(-c4cccc(F)c4)c3c2)OCCO1 | -[10 µM] | - | - | . | - | .

High-throughput results from PubChem BioAssay.
